This passage reports log2 fold change results from the supplement of paper PMC10849652.

Targets with a hit are over-represented here; the source holds about 8,800 in all. About 0.5% of all pairs of compound and target were hits. Values without a mark were called inactive.

Chain of UniProt Q9Y6C9 (Q9Y6C9 whole entry, looked up): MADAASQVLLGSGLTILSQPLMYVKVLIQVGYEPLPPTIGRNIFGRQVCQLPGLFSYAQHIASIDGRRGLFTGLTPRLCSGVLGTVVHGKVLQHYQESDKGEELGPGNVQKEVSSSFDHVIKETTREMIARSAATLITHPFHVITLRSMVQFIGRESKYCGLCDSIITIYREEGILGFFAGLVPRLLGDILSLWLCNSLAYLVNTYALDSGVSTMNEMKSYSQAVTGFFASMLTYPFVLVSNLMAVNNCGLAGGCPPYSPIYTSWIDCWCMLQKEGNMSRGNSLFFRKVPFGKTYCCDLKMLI
Chain of UniProt Q99836 (Q99836 whole entry, looked up): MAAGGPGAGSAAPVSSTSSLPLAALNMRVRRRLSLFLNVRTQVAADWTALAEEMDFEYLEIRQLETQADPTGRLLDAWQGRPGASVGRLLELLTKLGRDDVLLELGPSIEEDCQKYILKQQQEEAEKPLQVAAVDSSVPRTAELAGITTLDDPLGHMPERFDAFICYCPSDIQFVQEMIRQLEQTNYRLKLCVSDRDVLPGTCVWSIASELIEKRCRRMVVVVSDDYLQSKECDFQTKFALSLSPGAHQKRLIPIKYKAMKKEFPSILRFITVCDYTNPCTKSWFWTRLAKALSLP
Chain of UniProt Q8TDX7 (Q8TDX7 whole entry, looked up): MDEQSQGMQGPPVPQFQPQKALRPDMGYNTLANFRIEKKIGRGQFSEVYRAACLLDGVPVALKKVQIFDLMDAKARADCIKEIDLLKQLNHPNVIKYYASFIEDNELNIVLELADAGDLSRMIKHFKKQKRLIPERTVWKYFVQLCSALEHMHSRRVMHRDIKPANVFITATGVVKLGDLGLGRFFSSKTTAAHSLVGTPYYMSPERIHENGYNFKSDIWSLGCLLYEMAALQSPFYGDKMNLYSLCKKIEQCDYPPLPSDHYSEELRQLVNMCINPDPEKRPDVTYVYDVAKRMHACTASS
Chain of UniProt Q8TEW0 (Q8TEW0 whole entry, looked up): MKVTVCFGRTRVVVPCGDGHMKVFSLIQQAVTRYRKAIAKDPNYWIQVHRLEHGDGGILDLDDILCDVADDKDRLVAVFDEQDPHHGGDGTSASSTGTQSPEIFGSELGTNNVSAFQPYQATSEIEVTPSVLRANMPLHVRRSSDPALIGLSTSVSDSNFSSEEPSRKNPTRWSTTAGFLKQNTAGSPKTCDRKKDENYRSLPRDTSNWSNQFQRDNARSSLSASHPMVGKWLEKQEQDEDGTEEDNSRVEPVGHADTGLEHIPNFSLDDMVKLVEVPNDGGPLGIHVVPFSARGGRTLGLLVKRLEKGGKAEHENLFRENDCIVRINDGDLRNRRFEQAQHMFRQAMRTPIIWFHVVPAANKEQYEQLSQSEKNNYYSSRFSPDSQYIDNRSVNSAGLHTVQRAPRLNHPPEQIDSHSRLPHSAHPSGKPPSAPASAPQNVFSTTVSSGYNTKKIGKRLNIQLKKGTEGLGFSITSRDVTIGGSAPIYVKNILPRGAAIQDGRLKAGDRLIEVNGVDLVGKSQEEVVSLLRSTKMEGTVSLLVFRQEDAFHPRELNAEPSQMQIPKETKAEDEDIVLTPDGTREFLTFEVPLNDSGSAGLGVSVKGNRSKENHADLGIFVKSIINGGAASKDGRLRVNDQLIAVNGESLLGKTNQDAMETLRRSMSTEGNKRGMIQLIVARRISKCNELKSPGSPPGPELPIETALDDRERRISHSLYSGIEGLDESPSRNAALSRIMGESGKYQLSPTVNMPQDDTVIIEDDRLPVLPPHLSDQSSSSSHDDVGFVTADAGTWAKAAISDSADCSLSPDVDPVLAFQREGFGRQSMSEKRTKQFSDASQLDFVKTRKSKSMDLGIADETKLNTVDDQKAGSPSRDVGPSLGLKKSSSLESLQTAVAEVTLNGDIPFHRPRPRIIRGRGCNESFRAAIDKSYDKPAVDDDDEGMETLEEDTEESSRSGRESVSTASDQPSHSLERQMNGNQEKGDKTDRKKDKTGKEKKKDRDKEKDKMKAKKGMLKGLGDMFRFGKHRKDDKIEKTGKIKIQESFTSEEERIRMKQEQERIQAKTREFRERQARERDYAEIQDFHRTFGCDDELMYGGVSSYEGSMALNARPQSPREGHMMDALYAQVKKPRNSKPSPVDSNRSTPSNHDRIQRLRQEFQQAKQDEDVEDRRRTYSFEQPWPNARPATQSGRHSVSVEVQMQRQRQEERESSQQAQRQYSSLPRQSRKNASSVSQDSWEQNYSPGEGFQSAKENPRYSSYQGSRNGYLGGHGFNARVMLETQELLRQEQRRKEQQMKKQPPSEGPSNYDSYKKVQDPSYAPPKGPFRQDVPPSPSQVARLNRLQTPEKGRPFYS
Chain of UniProt Q8N1F7 (Q8N1F7 whole entry, looked up): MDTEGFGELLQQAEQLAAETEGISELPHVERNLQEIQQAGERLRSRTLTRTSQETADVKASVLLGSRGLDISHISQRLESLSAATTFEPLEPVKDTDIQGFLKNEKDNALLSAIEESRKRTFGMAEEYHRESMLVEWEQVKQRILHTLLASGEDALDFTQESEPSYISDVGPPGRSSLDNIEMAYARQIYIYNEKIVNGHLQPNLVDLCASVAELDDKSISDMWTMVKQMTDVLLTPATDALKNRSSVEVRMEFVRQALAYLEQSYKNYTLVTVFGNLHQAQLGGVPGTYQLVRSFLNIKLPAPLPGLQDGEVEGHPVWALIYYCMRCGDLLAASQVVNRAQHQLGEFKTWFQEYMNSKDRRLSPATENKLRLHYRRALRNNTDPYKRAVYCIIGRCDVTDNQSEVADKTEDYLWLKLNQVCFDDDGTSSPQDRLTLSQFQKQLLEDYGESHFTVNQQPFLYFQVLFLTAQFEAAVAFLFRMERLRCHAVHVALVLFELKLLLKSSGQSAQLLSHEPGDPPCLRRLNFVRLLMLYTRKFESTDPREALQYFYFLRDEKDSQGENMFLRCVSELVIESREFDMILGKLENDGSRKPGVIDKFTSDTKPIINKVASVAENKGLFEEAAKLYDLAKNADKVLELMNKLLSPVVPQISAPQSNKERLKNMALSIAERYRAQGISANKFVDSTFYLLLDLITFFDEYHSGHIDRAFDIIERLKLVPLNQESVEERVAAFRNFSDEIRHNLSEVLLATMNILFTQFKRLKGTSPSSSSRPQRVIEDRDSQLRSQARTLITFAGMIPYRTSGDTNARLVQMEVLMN
Chain of UniProt Q969R2 (Q969R2 whole entry, looked up): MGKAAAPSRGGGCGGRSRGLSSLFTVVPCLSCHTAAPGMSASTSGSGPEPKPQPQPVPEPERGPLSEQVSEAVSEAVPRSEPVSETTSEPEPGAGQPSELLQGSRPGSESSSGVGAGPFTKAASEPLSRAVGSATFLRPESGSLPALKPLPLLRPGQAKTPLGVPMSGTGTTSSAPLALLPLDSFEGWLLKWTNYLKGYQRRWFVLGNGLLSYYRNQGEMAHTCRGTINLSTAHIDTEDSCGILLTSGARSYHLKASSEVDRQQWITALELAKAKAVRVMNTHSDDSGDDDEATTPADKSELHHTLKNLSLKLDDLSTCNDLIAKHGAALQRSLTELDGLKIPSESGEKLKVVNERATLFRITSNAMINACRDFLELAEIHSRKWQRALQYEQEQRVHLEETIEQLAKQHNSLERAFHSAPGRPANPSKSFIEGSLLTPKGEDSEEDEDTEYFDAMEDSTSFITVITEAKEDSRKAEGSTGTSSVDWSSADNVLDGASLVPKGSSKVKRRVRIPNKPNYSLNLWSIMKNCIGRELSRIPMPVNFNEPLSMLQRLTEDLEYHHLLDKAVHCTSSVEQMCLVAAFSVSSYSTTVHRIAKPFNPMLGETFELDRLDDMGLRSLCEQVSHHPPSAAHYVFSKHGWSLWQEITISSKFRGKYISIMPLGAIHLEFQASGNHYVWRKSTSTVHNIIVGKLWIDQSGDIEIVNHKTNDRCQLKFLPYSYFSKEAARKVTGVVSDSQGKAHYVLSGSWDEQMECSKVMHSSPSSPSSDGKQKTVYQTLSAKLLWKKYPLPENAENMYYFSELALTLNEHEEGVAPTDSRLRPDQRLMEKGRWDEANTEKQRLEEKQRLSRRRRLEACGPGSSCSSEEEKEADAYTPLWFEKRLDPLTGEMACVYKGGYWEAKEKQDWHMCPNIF
Chain of UniProt Q9NVE7 (Q9NVE7 whole entry, looked up): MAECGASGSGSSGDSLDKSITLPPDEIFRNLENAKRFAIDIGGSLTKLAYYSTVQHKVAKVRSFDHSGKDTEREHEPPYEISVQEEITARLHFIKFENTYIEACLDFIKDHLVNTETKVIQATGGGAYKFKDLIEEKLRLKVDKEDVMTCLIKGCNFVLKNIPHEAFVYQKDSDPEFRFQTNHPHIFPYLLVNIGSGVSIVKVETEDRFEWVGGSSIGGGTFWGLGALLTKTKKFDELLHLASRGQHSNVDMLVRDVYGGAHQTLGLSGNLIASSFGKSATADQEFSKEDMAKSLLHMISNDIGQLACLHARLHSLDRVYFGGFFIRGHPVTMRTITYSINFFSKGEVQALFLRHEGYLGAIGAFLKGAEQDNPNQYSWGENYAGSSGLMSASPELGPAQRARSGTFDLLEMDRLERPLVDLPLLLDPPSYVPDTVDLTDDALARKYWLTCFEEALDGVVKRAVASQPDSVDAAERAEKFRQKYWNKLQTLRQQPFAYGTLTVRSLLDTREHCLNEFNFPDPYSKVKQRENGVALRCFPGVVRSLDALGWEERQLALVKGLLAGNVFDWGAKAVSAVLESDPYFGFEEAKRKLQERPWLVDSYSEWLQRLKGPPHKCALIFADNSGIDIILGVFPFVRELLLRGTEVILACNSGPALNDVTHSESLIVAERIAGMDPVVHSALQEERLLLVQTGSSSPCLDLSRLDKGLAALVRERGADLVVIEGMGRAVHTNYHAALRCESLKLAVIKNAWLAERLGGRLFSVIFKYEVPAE
Chain of UniProt Q9UFN0 (Q9UFN0 whole entry, looked up): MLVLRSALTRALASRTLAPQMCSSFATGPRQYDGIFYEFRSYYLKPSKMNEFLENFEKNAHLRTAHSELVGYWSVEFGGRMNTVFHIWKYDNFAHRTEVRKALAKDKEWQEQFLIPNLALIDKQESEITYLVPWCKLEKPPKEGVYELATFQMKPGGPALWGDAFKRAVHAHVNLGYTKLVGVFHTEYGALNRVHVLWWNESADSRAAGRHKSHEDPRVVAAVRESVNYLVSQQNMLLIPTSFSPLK

Compound in one test: CC1=C(C=C(C=C1)NC(=O)C2=CC(=CC=C2)N(C)C)NC(=O)C3=CC=C(C=C3)O
Nature of the test: log2 fold change, soluble protein after heating vs DMSO (PISA); higher = thermal stabilisation; K562 lysate, 10 uM; active = over 0.2 and 3.5 SD of the protein, either way, in both replicates (recomputed). Summed up:
(§1)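 Log-two fold change in thermal stability relative to solvent controls is reported from duplicates. For each sample, crude K562 extract from dounce-homogenised pellets in PBS pH 7.4 with 1 mM MgCl2, at 1 mg/mL protein, was treated with 10 μM compound for 30 min. Aliquots heated for 3 min across 48°C-58°C were pooled, brought to 0.5% NP-40 at 4°C and cleared at 21,000xg for 90 min. The supernatant was quantified by TMTpro 16plex LC-MS/MS with channel sums equalised.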
Take NUP93 (UniProt Q8N1F7): the log2 fold change is 0.036.
As to PANK4 (UniProt Q9NVE7), the log2 fold change is -0.005.
Same read-out and setting: the result for NIPSNAP3A (UniProt Q9UFN0) reads 0.022; that for OSBP2 (UniProt Q969R2), -0.011.
MTCH2 (UniProt Q9Y6C9): the log2 fold change is -0.036.
On the same count and under the same terms, the result for NUP160 (UniProt Q12769) reads -0.021; that for NEK7 (UniProt Q8TDX7), 0.053.
Turning to NLRP2 (UniProt Q9NX02), the log2 fold change is 0.021.
As for NUMB (UniProt P49757), the log2 fold change was 0.004.
Still for that read-out and setting: for NEK9 (UniProt Q8TD19) the value was 0.009; for MSH6 (UniProt P52701), 0.057.
For NIFK (UniProt Q9BYG3), the log2 fold change is 0.016.
Regarding OGFOD2 (UniProt Q6N063), the log2 fold change was -0.029.
Still for that read-out and setting: for NFATC1 (UniProt O95644) the value was -0.015.
For NFIC (UniProt P08651), the log2 fold change is 0.04.
The same measure, in the same setting: for OARD1 (UniProt Q9Y530) the value was 0.035; for NOB1 (UniProt Q9ULX3), 0.019; for NARS2 (UniProt Q96I59), 0.045.
On the same count and under the same terms, for NUP188 (UniProt Q5SRE5) the value was 0.042.
Consider NFKBIE (UniProt O00221), for which the log2 fold change is 0.05.
In the case of NNT (UniProt Q13423), the log2 fold change is 0.01.
Still for that read-out and setting: the result for ORC5 (UniProt O43913) reads 0.053.
Still for that read-out and setting: the result for MYO1D (UniProt O94832) reads 0.01.
In the case of OTUD7B (UniProt Q6GQQ9), the log2 fold change is 0.
As for NUF2 (UniProt Q9BZD4), the log2 fold change is 0.044.
Take PBK (UniProt Q96KB5): the log2 fold change was -0.013.
On the same count and under the same terms, the result for NUDT4 (UniProt Q9NZJ9) reads -0.014.
The same measure, in the same setting: the result for MYD88 isoform 6 (UniProt Q99836) reads -0.024; that for MRPL53 (UniProt Q96EL3), 0.044.
With MTMR6 (UniProt Q9Y217), the log2 fold change is 0.011.
For the target NELFCD (UniProt Q8IXH7), the log2 fold change is 0.049.
Consider NPLOC4 isoform 2 (UniProt Q8TAT6), for which the log2 fold change was 0.018.
With NCOR2 (UniProt C9J0Q5), the log2 fold change was -0.014.
Same read-out and setting: the result for NUDT5 (UniProt Q9UKK9) reads -0.014; that for NMT1 (UniProt P30419), 0.017.
On to PARD3 (UniProt Q8TEW0), for which the log2 fold change is 0.01.

Compound in the next test: CC1=CC=C(C=C1)SC2=C3C=C(SC3=CN=C2)C(=O)N
The description is as above. Summed up: as §1
Take NUP93 (UniProt Q8N1F7): the log2 fold change is 0.
The same measure, in the same setting: the result for PANK4 (UniProt Q9NVE7) reads -0.005; that for NIPSNAP3A (UniProt Q9UFN0), -0.056.
Regarding OSBP2 (UniProt Q969R2), the log2 fold change was 0.
Same read-out and setting: for MTCH2 (UniProt Q9Y6C9) the value was 0.031; for NUP160 (UniProt Q12769), 0.001; for NEK7 (UniProt Q8TDX7), 0.002.
Consider NLRP2 (UniProt Q9NX02), for which the log2 fold change was 0.021.
Same read-out and setting: the result for NUMB (UniProt P49757) reads -0.005.
As to NEK9 (UniProt Q8TD19), the log2 fold change is 0.016.
For the target MSH6 (UniProt P52701), the log2 fold change was 0.003.
On to NIFK (UniProt Q9BYG3), for which the log2 fold change was 0.032.
In the case of OGFOD2 (UniProt Q6N063), the log2 fold change is -0.023.
Same read-out and setting: the result for NFATC1 (UniProt O95644) reads -0.052; that for NFIC (UniProt P08651), -0.082; that for OARD1 (UniProt Q9Y530), 0.011.
The same measure, in the same setting: the result for NOB1 (UniProt Q9ULX3) reads 0.004.
For the target NARS2 (UniProt Q96I59), the log2 fold change is 0.038.
Same read-out and setting: for NUP188 (UniProt Q5SRE5) the value was -0.018.
For the target NFKBIE (UniProt O00221), the log2 fold change was 0.018.
Same read-out and setting: for NNT (UniProt Q13423) the value was -0.009.
Same read-out and setting: for ORC5 (UniProt O43913) the value was -0.007; for MYO1D (UniProt O94832), 0.031.
Still for that read-out and setting: the result for OTUD7B (UniProt Q6GQQ9) reads 0.047; that for NUF2 (UniProt Q9BZD4), 0.009.
Turning to PBK (UniProt Q96KB5), the log2 fold change is 0.019.
Same read-out and setting: for NUDT4 (UniProt Q9NZJ9) the value was 0.058; for MYD88 isoform 6 (UniProt Q99836), -0.029; for MRPL53 (UniProt Q96EL3), 0.011.
On the same count and under the same terms, for MTMR6 (UniProt Q9Y217) the value was -0.006; for NELFCD (UniProt Q8IXH7), -0.02; for NPLOC4 isoform 2 (UniProt Q8TAT6), -0.015.
Still for that read-out and setting: for NCOR2 (UniProt C9J0Q5) the value was -0.04.
In the case of NUDT5 (UniProt Q9UKK9), the log2 fold change was -0.042.
As for NMT1 (UniProt P30419), the log2 fold change is 0.001.
Still for that read-out and setting: the result for PARD3 (UniProt Q8TEW0) reads -0.068.
